The text below walks through data of PubChem BioAssay AID1851 (National Center for Advancing Translational Sciences (NCATS), 2009).

The campaign covered roughly 16,000 compounds. About 5,800 (36%) were called active. Roughly 23% stayed inconclusive and do not appear here. Calls follow the shape of the dose curve; as a rule, active = well fitted curve in the direction sought with a large enough effect; inconclusive = small, poorly fitted or top-dose-only effect, or effect the other way; inactive = no such curve, though single readings can be large or run the other way. The list shows a part of the results.
% is scaled to controls: 0 for no effect and ±100 for the full control effect.

Cytochrome P450 2C19 (Homo sapiens), sequence (P33261 whole entry, looked up): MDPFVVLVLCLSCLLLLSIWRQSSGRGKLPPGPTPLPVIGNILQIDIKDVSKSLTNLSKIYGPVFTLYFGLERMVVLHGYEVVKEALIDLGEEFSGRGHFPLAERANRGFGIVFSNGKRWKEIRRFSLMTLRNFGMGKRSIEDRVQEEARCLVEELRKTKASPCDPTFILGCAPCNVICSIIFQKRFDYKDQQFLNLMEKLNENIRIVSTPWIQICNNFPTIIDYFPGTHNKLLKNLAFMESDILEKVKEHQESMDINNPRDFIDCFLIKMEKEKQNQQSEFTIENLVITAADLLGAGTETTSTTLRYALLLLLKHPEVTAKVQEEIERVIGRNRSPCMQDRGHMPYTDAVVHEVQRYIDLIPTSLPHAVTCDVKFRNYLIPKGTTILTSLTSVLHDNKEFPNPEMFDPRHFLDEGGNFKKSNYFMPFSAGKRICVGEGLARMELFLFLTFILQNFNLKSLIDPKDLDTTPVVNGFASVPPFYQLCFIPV

This assay has as its target Cytochrome P450 2C19 (Homo sapiens) (UniProt P33261). Description: Cytochrome panel assay with activity outcomes. The following applies: recombinant CYP, pro-luciferin dealkylation, luminescence, p450-cyp2c19; series mostly up to 57.1 µM.
For `O=C(O)C12CC3(C(=O)O)CC(C(=O)O)(CC(C(=O)O)(C1)C3=O)C2=O`, the activity, negative = inhibition was -11.5% [at 11.4 µM] (inactive).

For `COc1ccc(-c2nc3cnc(N4CCNCC4)nc3n(C)c2=O)cc1`, the AC50 (as a rule, the concentration giving half of the maximal activity seen) is “inactive”.

In the case of `Cn1cccc1C(=O)N1CCC2(CC1)CCN(c1ccc(-c3ccccc3)cc1)CC2`, the AC50 result was “inactive”.

Turning to `COc1ccc2c(c1)CCc1c(C(=O)N3CCCCCC3)noc1-2`, the AC50 was 11.2 µM (active).

For the compound `O=C(O)c1c2c(c(O)c3c1CN(C1CCCCC1)CO3)OCN(C1CCCCC1)C2`, the activity, negative = inhibition was 22.2% [at 11.4 µM] (inactive).

Turning to `COc1cc(C2C(C#N)=C(N)OC3=C2C(=O)CCC3)c([N+](=O)[O-])cc1OC` (centres undefined), the AC50 entry was “inactive”.

As for `C[C@H](Oc1ccccc1)C(=O)N[C@@H]1C(=O)N2[C@@H]1SC(C)(C)[C@@H]2C(=O)O`, the AC50 entry was “inactive”.

As for `COc1ccccc1N1CCN(CCN2C(=O)c3ccccc3C(C)(C)C2=O)CC1`, the AC50 entry was “inactive”.

In the case of `COc1cc(CNC(=O)CCCC/C=C\C(C)C)ccc1O`, the AC50 is 7.94 µM (active).

As for `Cn1c(=O)n2n(c1=O)[C@H]1[C@H](O)[C@H]3O[C@H]3C(=O)[C@H]1CC2`, the activity, negative = inhibition is 20.1% [at 11.4 µM] (inactive).

Regarding `CCOC(=O)CCc1c(C)nc2ncnn2c1C`, the AC50 result was “inactive”.

On to `CC(C)(C)n1nc(-c2ccc(Cl)cc2)c2c(N)ncnc21`, for which the AC50 is 2 µM (active).

With `Cn1cccc1C(=O)N1CCC2(CC1)CN(Cc1ccc(C#N)cc1)C2`, the AC50 entry was “inactive”.

For the compound `O=C(Nc1ccccc1)c1cc(-c2ccccc2Cl)no1`, the AC50 is 2.82 µM (active).

As for `CC[C@H](C)N(C)C(=O)c1cc2ccccc2c(-c2ccccc2Cl)n1`, the AC50 entry is “inactive”.

On to `COc1ccc(CNc2ncncc2-c2ccc(C(=O)N(C)C)cc2)c(OC)c1`, for which the concentration at half-maximal activity (AC50) was 15.8 µM (active).

Turning to `COc1cc(/C=N\NC(=O)C2C(=O)NCC2c2ccccc2)cc(OC)c1O` (centres undefined), the AC50 result was “inactive”.

Regarding `CCN(CC)CCCNC(=O)CC1Sc2ccccc2NC1=O` (centres undefined), the AC50 entry was “inactive”.

Turning to `O=S(=O)(c1ccccc1)N1CCC2(CCCN(Cc3ccncc3)C2)CC1`, the concentration at half-maximal activity (AC50) was 0.316 µM (active).

On to `Cc1ccccc1C(=O)NC(C)c1ccc2c(c1)CCCC2` (centres undefined), for which the AC50 was 2.82 µM (active).

As for `Cc1ccc2oc(-c3cccc(NC(=S)NC(=O)/C=C/c4ccco4)c3)nc2c1`, the AC50 is 6.31 µM (active).

For `Cc1cnc(CNc2nc(-c3ccccc3Cl)nc3ccccc23)cn1`, the AC50 entry was “inactive”.

For the compound `COc1cccc(C(=O)Nc2cc(C(F)(F)F)ccc2Cl)c1`, the AC50 is 7.08 µM (active).

For `CC(C)OC(=O)/C(=C\C=C\c1ccccc1)NC(=O)c1ccccc1`, the AC50 result is “inactive”.

For the compound `CCNC(=O)c1ccc(-n2nc(C)cc2-c2ccccc2)cc1`, the AC50 is 11.2 µM (active).

As to `CN1[C@@H]2CC[C@H]1CC(OC(=O)c1c[nH]c3ccccc13)C2` (some centres undefined), the AC50 entry is “inactive”.

In the case of `Cc1cccc(CNc2nc(-c3cccnc3)nc3ccccc23)c1`, the AC50 was 10 µM (active).

Turning to `CCC(=O)Nc1cc(-c2nn(C)c(=O)c3ccccc23)ccc1N1CCCCC1`, the AC50 is 15.8 µM (active).

As for `O=S(=O)(Nc1nc(-c2sccc2Cl)cs1)c1cc(Cl)ccc1Cl`, the AC50 is 0.2 µM (active).

As for `Cc1nnc(-c2cccc(Br)c2)c2cn(-c3ccc(Br)cc3)nc12`, the concentration at half-maximal activity (AC50) was 5.01 µM (active).

For `CN(C)c1ncc2nc(-c3cc(F)cc(F)c3)c(=O)n(CCc3ccccc3)c2n1`, the AC50 result is “inactive”.

For the compound `COc1ccc(C2C(C(=O)c3ccco3)=C(O)C(=O)N2Cc2cccnc2)cc1OC` (centres undefined), the AC50 entry was “inactive”.

Regarding `Cc1ccc(N2C(=O)c3n[nH]c(C)c3C2c2ccccn2)cc1` (centres undefined), the AC50 entry is “inactive”.

Consider `COc1ccc(NC(=O)N2CCCC3(CCN(C(=O)c4ccco4)CC3)C2)cc1`, for which the AC50 entry is “inactive”.

Regarding `O=C(O)[C@H]1C[C@@H](CP(=O)(O)O)CCN1`, the AC50 was 7.94 µM (active).

Regarding `O=C(CSc1nnc2c(n1)[nH]c1ccc(F)cc12)OCc1ccccc1`, the AC50 is 0.398 µM (active).

As to `CN1CCN(c2ncc3nc(-c4cc(F)cc(F)c4)c(=O)n(C)c3n2)CC1`, the AC50 entry is “inactive”.

Regarding `COc1ccccc1CCn1c(=O)c(-c2cc(F)cc(F)c2)nc2cncnc21`, the concentration at half-maximal activity (AC50) was 1.58 µM (active).

`CN(c1ccccc1)c1ccc(/C=c2\s/c(=C(/C#N)C(=O)C(C)(C)C)n(Cc3ccco3)c2=O)cc1`: the AC50 is 1.78 µM (active).

As for `CC(C)(C)C1CCc2c(C(=O)N/N=C/c3cccs3)csc2C1` (centres undefined), the AC50 is 6.31 µM (active).

Take `CCCOc1ccc(C(=O)CCNc2ccc(C)c(Cl)c2)cc1`: the AC50 was 0.398 µM (active).

Turning to `CC(C)(C)C(=O)OCOC(=O)[C@@H]1N2C(=O)[C@@H](NC(=O)[C@H](N)c3ccccc3)[C@H]2SC1(C)C`, the AC50 result was “inactive”.

Regarding `COc1ccccc1-c1cncnc1NCc1cccs1`, the AC50 was 2 µM (active).

Take `CC1=CC(=O)CC(C)(C)[C@]1(O)/C=C\C(C)=C\C(=O)O`: the activity, negative = inhibition was -25.7% [at 11.4 µM] (inactive).

On to `Cc1ccc(-n2cc(C(=O)c3ccc4ccccc4c3O)cn2)cc1`, for which the AC50 entry is “inactive”.

For `COc1ccc2cc(CCC(C)=O)ccc2c1`, the activity, negative = inhibition is -42.2% [at 25.6 µM] (inactive).

On to `CC(=O)OC[C@H]1O[C@@H](O/N=C(\C)CCN2CCc3nc(-c4ccccc4)c(-c4ccccc4)cc3C2)[C@H](OC(C)=O)[C@@H](OC(C)=O)[C@H]1OC(C)=O`, for which the activity, negative = inhibition is 6.61% [at 11.4 µM] (inactive).

As for `CCn1cc(C(=O)O)c(=O)c2cc3c(cc21)OCO3`, the AC50 result is “inactive”.

Consider `O=C(O)c1nn(-c2ccc(Cl)cc2)c2c1C(=O)c1ccccc1C2=O`, for which the activity, negative = inhibition is 4.89% [at 11.4 µM] (inactive).

With `COc1ccc(/C(C#N)=C/c2c(-c3ccc(Cl)cc3)nc3c(C)cccn23)cc1`, the half-maximal activity concentration (AC50) is 3.16 µM (active).

As to `CCOC(=O)c1c(NC(=O)CCc2ccc(CC)o2)sc(C)c1C`, the AC50 was 5.62 µM (active).

For `Cc1cc(CNC(=O)[C@@H]2C[C@H]2[C@@H](NP(=O)(c2ccccc2)c2ccccc2)c2ccccc2)nn1C`, the AC50 result is “inactive”.

Consider `CCOC(=O)c1ccc(S(=O)(=O)Nc2ccc3cn[nH]c3c2)cc1`, for which the AC50 is 3.16 µM (active).

With `O=C(O)c1ccc(CNCc2ccccc2)cc1`, the activity, negative = inhibition was -4.75% [at 11.4 µM] (inactive).

In the case of `COCC(=O)N1CCC2(CCN(Cc3ccncc3)CC2)CC1`, the AC50 is 0.0251 µM (active).

With `CC(C)c1ccc2nc3sc(C(=O)N4CCc5ccccc5C4)c(N)c3cc2c1`, the AC50 was 3.55 µM (active).

Regarding `Cc1ccc(/C=C/c2nnc(-c3ccc(C)cc3)o2)cc1`, the AC50 entry is “inactive”.

Regarding `CCOC(=O)CSCC(NC(=O)OC(C)(C)C)C(=O)OCC` (centres undefined), the AC50 is 10 µM (active).

Regarding `COc1ccc2[nH]cc(CCNc3ncnc4ccc(-c5ccc(C(=O)N(C)C)cc5)cc34)c2c1`, the AC50 is 7.94 µM (active).

For the compound `COC(=O)c1cc(C(=O)c2cccc(Cl)c2Cl)cn1C`, the AC50 is 1.26 µM (active).

As to `CC[C@@H]1OC(=O)[C@H](C)[C@H](O[C@@H]2C[C@](C)(OC)[C@H](O)[C@H](C)O2)[C@H](C)[C@H](O[C@@H]2O[C@@H](C)C[C@@H](N(C)C)[C@@H]2O)[C@](C)(O)C[C@H](C)C(=O)[C@H](C)[C@H](O)[C@]1(C)O`, the AC50 entry was “inactive”.

Regarding `Cc1c(NC(=O)CCCOc2ccccc2)cccc1[N+](=O)[O-]`, the AC50 was 2.51 µM (active).

Regarding `Oc1[nH]c2ccccc2c1/C=N/c1nccs1`, the AC50 is 14.1 µM (active).

As to `O=C(Nc1ccccc1N1CCOCC1)c1ccc([N+](=O)[O-])cc1`, the AC50 result was “inactive”.

Regarding `O=C(CCN1CCCCC1)c1csc2ccccc12`, the activity, negative = inhibition is -22.7% [at 11.4 µM] (inactive).

For the compound `CN(C)CCCN=c1c2ccccc2n(C)c2[nH]c(=O)n(C)c(=O)c12`, the activity, negative = inhibition is 31% [at 11.4 µM] (inactive).

As to `NC(=O)/C(=N\OC(=O)c1ccco1)c1nc(-c2ccc(Br)cc2)cs1`, the half-maximal activity concentration (AC50) is 20 µM (active).

In the case of `CCNc1ncc2nc(-c3cccs3)c(=O)n(CCC#N)c2n1`, the AC50 entry was “inactive”.

On to `CC(=O)NNC(=O)CCC(=O)Nc1ccccc1`, for which the AC50 entry was “inactive”.

On to `CC1=C(C(=O)Nc2cccnc2)C(c2cccnc2)n2nc(-c3cccs3)nc2N1` (centres undefined), for which the half-maximal activity concentration (AC50) is 11.2 µM (active).

Take `CC(=O)Nc1ccc(S(=O)(=O)NCCc2ccc(F)cc2)cc1`: the AC50 was 5.01 µM (active).

Regarding `CCn1c(=O)[nH]c2cc(Cl)c(Cl)cc21`, the AC50 entry was “inactive”.

On to `COc1ccc(COC(=O)N/N=C2/C[C@@H](O)[C@@H](O)[C@@H]3[C@@H]4C(=O)N(c5cccc(Oc6ccccc6)c5)C(=O)[C@H]4CC[C@H]23)cc1`, for which the activity, negative = inhibition was -11% [at 11.4 µM] (inactive).

As for `CCCc1nnc(NC(=O)CCC(=O)N2CCN(c3ccccn3)CC2)s1`, the AC50 result was “inactive”.

On to `CCCc1c(O)c2ccccc2n(-c2ccccc2)c1=O`, for which the AC50 was 11.2 µM (active).

Turning to `Cc1ccc(SCCNC(=O)c2ccccc2)cc1`, the AC50 was 6.31 µM (active).

Regarding `CCOc1ccc(-n2ccnc2SCC(=O)Nc2nnc(C)s2)cc1`, the AC50 entry is “inactive”.

With `Cc1ccc(SCc2ccc(C(=O)Nc3cc([N+](=O)[O-])ccc3C)cc2)cc1`, the AC50 entry is “inactive”.

As to `Nc1cc2c(nc3c4ccccc4c(N)cc3[n+]2-c2cccc3ccccc23)c2ccccc12` (tested in a mixture with another compound), the AC50 was 1 µM (active).

In the case of `CN1[C@@H](CC(=O)c2ccccc2)CCC[C@@H]1C[C@@H](O)c1ccccc1`, the AC50 result is “inactive”.

For `CCOC(=O)C1=C(N)n2c(s/c(=C\c3ccco3)c2=O)=C(C(=O)OCC)C1c1ccco1` (centres undefined), the AC50 is 8.91 µM (active).

On to `CCN(CC)c1ccc2cc(C(C)=O)c(=O)oc2c1`, for which the AC50 was 1.58 µM (active).

As to `COc1ccccc1CNCC(O)(c1ccc(Cl)cc1)c1ccc(Cl)cc1`, the AC50 was 2.82 µM (active).

`Cc1cccc(OCCSCc2nc3ccccc3[nH]2)c1`: the AC50 was 2.24 µM (active).

On to `CCCCN1CCCC[C@H]1C(=O)Nc1c(C)cccc1C`, for which the AC50 entry was “inactive”.

With `O=C(CN1C(=O)c2ccccc2S1(=O)=O)Nc1ccccc1`, the AC50 result is “inactive”.

As to `COc1cccc(-c2ccc3ncnc(NCCc4c[nH]c5ccc(OC)cc45)c3c2)c1`, the AC50 is 3.16 µM (active).

For the compound `CCOc1ccc2[nH]c(=O)c(CN(CCc3ccccc3)C(=O)N3CCOCC3)cc2c1`, the AC50 is 11.2 µM (active).

Take `Cc1cc(NC(=O)CSc2nnc(-c3ccccc3)n2Cc2ccco2)no1`: the AC50 was 10 µM (active).

With `COc1ccc(-n2c(=O)c(C)nc3cnc(Oc4ccccc4)nc32)cc1`, the AC50 result is “inactive”.

Consider `Cc1ccccc1NC(=O)Cn1cnc2c1c(=O)n(C)c(=O)n2C`, for which the AC50 entry was “inactive”.

Regarding `Cc1ccc(Cl)c(Nc2ccccc2C(=O)O)c1Cl`, the AC50 entry was “inactive”.

`CCOc1ccc(NC(=O)N2CCC(c3ccc(C)cc3)C2)cc1` (centres undefined): the AC50 entry was “inactive”.

Turning to `Cc1cc2ccccn2c1C(=O)c1nc(N2CCOCC2)ncc1Cl`, the AC50 was 7.94 µM (active).

On to `Cc1cccc(NC(=O)N(Cc2nc3ccccc3c(=O)[nH]2)C2CCCC2)c1`, for which the half-maximal activity concentration (AC50) is 15.8 µM (active).

In the case of `c1ccc(-c2c3ccccc3nc3[nH]c4ccccc4c23)cc1`, the AC50 was 10 µM (active).

For the compound `Cn1cc(-c2nc3cnc(N4CCNCC4)nc3n(C3CC3)c2=O)c2ccccc21`, the half-maximal activity concentration (AC50) was 20 µM (active).

Regarding `Cc1noc(C)c1-c1nccc(Nc2ccc(F)cc2)n1`, the AC50 is 3.98 µM (active).

In the case of `O=[N+]([O-])c1ccc2nc(-c3ccccc3)n(OCc3ccc(Cl)cc3)c2c1`, the AC50 is 1.58 µM (active).
